Results from the OligoGym collection.

target: RHOH; assay: pooled miR-30 sensor sort-seq; sequence = guide strand; details: shRNA
Also: reference of the scale not given here.

Sequence | sensor-assay potency score (higher = more potent)
TAATTTCACCAATCCACTTGTT | 0.134
AACACCTGCTGTACTCCCCGAT | -0.621
TTGATGGAGAAGAGCCTCCTTC | -0.911
TGTTCTCGTACACTGTGGGCTT | -0.393
AAACACCTGCTGTACTCCCCGA | -0.993
TTGACGGCAGTTCGGACGGCGC | -1.65
TTCTCGTACACTGTGGGCTTGT | -0.506
TCCGGGAAGGTCTCGGAGGTGA | -1.75
AATTTCACCAATCCACTTGTTC | -0.62
TACACTGTGGGCTTGTAGGCCT | -0.53
TAGCACATCAGCACCACGTCTG | 0.265
AAGCGCACCAACAGAGAGGTTT | -0.535
TTCAGGAATGAGTTATGGTTGG | -0.949
TTCTGAAGGCGTCATTGCCGGC | -1.35
TAAGGGCTGAGCACTCCAGGTA | -0.636
TGTGTTCTCGTACACTGTGGGC | -1.21

target: RHOJ; assay: as above; details: shRNA

Sequence | sensor-assay potency score (higher = more potent)
AACATCTTCTTCTCGTCGTTGC | 0.438
TTTGAGACCTTTCTGAGTCAGA | -0.62
TTCTGAGTCAGAGCTGAACATT | -1.66
TCAACATCTTCTTCTCGTCGTT | 0.0564
TTCAACATCTTCTTCTCGTCGT | 0.937
ATAGTGGTCAAACACAGTGGGC | -0.911
TTTCTCTTTCATATACAGCAAA | -0.918
TAGCACTGTGCTCCGATCGCTT | -0.602
TTCTTCTCGTCGTTGCCCCTGC | -0.309
TTCTCTTTCATATACAGCAAAC | -1.56
TTGGCTGCCATTCTCATCCCTG | -0.433
TTGACTTTGTTTTTGATGCGAT | -0.0639

target: RIC8A; assay: as above; details: shRNA

Sequence | sensor-assay potency score (higher = more potent)
TTTCAGCTCCTGAAACAGCTGC | -0.481
TTCACTCCCATGAACTCCGTGG | 0.138
TACAACATCCATGTCTGCGGAC | -0.737
AAGAACTGGACATCGTGGGGGA | 0.415
AACATCCAGACACTTGAGGGGC | -0.627
TAGTCTCGCACATGGCATCCTG | -1.08
TTGGGCATCATCAAACGTGAAG | -0.89
TTTGAGGATCTCCATGGCCCGC | -1.76
TTCTAGCACAAGAAGACCGTTG | 0.199
TTGTTCCGCAGCATCTCCCCAA | -0.652
TGGGCCTTCAGGAACTTCCTGG | -0.964
TACACTCTCCTTCAGCCTGTGT | -1.16
